Compounds with a hit are over-represented: about 7.3% of the library has one in this group of screens.
SMN2 splice enh: SMN2 splice variant enhancement; HEK293 SMN2-luciferase splicing reporter, luminescence, 30-36 h; Potency, µM (highest dose often 46.1 µM), usual class: activators; 210,000 compounds, 2.8% hits; also: nearly all actives have a fitted effect of over 55% in size
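qHTS luciferase splicing reporter: luminescence rises when SMN2 exon 7 is included in transfected HEK293 cells. Compound exposure lasted 30-36 h at 37C, with 4.5 mM final sodium butyrate as control, followed by a ONE-Glo read.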
Rab9 promoter act: activates the Rab9 promoter | Huh7 Rab9 promoter-luciferase reporter, luminescence, 24 h | Potency, µM (titrated, usually from 9.22 µM), most hits filed as activators | 320,000 compounds, 2.8% hits; also: nearly all actives have a fitted effect of over 60% in size
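Huh7 reporter line, Rab9 promoter upstream of luciferase. Compound exposure 24 h at 37 °C in reduced-serum medium with 10% FBS. Read-out: luminescence.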
ELG1 genotox: induces genotoxicity in HEK293T cells with luciferase-tagged ELG1; HEK293T ELG1-luciferase reporter, luminescence, 16 h; Potency, µM (doses to about 46 µM), actives largely listed as activators; 330,000 compounds, 1.3% hits; AID 504466; also: nearly all actives have a fitted effect of over 60% in size
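16 hr compound incubation (37 °C, 5% CO2) of HEK293T cells carrying luciferase-tagged ELG1; luciferase then measured by ONE-Glo luminescence after 30 min at RT.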
KinaseGlo FLuc: blocks Kinase-Glo luciferase, a counter-screen artifact; Q27757; Kinase-Glo luciferase, ATP luminescence, 8 min; Potency, µM (doses to about 38.3 µM), usual class: inhibitors; 200,000 compounds, 0.28% hits; also: nearly all actives have a fitted effect of over 60% in size
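Compounds were added to a substrate mix at pH 7.2 (50 mM imidazole, 10 uM ATP, within the enzyme's linear range), followed by Kinase-Glo detection reagent; luminescence was measured after 8 minutes at ambient temperature.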
NPC1 promoter act: activators of NPC1 promoter. 320,000 compounds, 2.4% hits. Huh7 NPC1 promoter luciferase reporter, 24 h. Potency, µM (titrated, usually from 9.22 µM), most hits filed as activators; also: nearly all actives have a fitted effect of over 60% in size
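Quantitative HTS used a cell-based reporter: Huh7 cells stably bearing the NPC1 promoter upstream of luciferase were treated with compounds for 24 h, and promoter activation was read as luminescence.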
FLuc counter: firefly luciferase modulation, counter-screen for miR-21 project. P08659. purified FLuc, Km substrates, luminescence inhibition. 360,000 compounds, 6.9% hits. Potency, µM (titrated, usually from 57.5 µM), usual class: inhibitors; also: nearly all actives have a fitted effect of over 55% in size
Target sequence (P08659 whole entry, looked up): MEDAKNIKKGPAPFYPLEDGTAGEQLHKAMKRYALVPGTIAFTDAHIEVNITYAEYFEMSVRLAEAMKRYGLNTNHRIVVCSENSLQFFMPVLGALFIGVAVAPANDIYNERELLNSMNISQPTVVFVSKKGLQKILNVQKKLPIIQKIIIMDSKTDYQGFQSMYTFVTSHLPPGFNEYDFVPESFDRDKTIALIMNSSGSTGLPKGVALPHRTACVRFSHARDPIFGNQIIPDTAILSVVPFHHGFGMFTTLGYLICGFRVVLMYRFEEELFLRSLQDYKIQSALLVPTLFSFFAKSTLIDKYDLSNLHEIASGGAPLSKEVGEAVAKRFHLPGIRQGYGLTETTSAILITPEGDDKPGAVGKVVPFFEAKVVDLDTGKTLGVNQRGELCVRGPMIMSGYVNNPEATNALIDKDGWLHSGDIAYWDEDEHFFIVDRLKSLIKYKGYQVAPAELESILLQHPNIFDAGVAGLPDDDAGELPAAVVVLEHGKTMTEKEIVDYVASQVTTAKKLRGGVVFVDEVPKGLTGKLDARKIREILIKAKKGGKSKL
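Purified P. pyralis luciferase, 10 nM final, with Km-level 10 uM D-luciferin and 10 uM ATP in 50 mM Tris acetate pH 7.5, 10 mM Mg acetate, 0.01% Tween-20, 0.05% BSA; 6-point qHTS titration about 60 µM downward; luminescence read.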
Numbers stand for hits; 0 = inactive; ? = inconclusive; - = no result shown; [ ] = remark or other dose. Calls follow the shape of the dose curve; as a rule, active = well fitted curve in the direction sought with a large enough effect; inconclusive = small, poorly fitted or top-dose-only effect, or another doubt; inactive = no such curve, though single readings can be large; an effect the other way counts as inactive or inconclusive.

SMILES	SMN2 splice enh	Rab9 promoter act	ELG1 genotox	KinaseGlo FLuc	NPC1 promoter act	FLuc counter
O=C(NCC(=O)N(Cc1ccco1)C(C(=O)NC1CCCCC1)c1cccnc1)c1cccs1 (stereo unspecified)	0	0	0	0	0	0
CCOc1cccc(C(=O)Nc2ccc(NC(=O)c3ccccc3)c(C)c2)c1	-	0	0	-	0	13µM
CCCc1nc2oc3c(NCC4CCCO4)ncnc3c2c2c1COC(C)(C)C2 (stereo unspecified)	0	0	0	0	0	0
COc1ccc(-n2c(C)cc(C(=O)CN3C(=O)C(=O)N(Cc4ccccc4)C3=O)c2C)cc1	-	0	0	0	0	0
O=C(CSc1ccccn1)Nc1ccc2c(c1)oc1ccccc12	17.8µM	0	0	0	0	13.5µM
Cc1ccc(C)c(C(=O)COC(=O)c2cc(Cl)nc3ccccc23)c1	0	0	0	0	0	12µM
Cc1ccc2oc(C(=O)N(C)Cc3ccon3)c(C)c2c1	-	3.5µM	9.2µM	-	3.2µM	11µM
CCc1ccc(NCc2nc(-c3ccccc3)no2)cc1	0	0	?	0	0	?
COc1cccc(NC(=O)N(CCN(C)C)C(C)c2cccnc2)c1 (stereo unspecified)	-	0	0	-	0	0
Cn1c(-c2ccc(N)cc2)nc2ccccc21	-	4µM	?	-	?	19µM
Cc1ccc(S(=O)(=O)n2cc(-c3ccccc3)c3ccccc32)cc1	-	0	0	-	0	0
CCc1ccc(NC(=O)c2cccc(NC3=NC4CS(=O)(=O)CC4S3)c2)cc1 (stereo unspecified)	-	0	0	-	0	13µM
Nc1nnc(CC(=O)N/N=C/c2ccc([N+](=O)[O-])cc2)s1	-	0	0	-	0	0
O=C(Nc1cccc(Cl)c1)Nc1ccc2c(c1)OCO2	10µM	1.58µM	0	0	2.51µM	6.75µM
Cc1cc(C(=O)Cn2cnc3ccccc3c2=O)c(C)n1C1CC1	-	?	5.17µM	-	?	0
CCc1nnc(NS(=O)(=O)c2ccc(NS(=O)(=O)c3ccc(NC(C)=O)cc3)cc2)s1	0	0	0	0	0	0
O=C(CSc1nnc(NC(=O)c2ccccc2)s1)NC1CCCC1	-	?	0	-	?	2.7µM
O=C(NC(=S)Nc1ccccc1N1CCOCC1)c1sc2ccccc2c1Cl	0	0	0	0	0	0
CCCOc1ccc(CNC(=O)Cc2cccs2)cc1	-	?	?	-	?	19µM
Cc1ccc(C(=O)Nc2ccc3c(c2)CCC3)cc1	1.4µM	0.32µM	0.18µM	0	?	0.38µM
Cc1cccc(-c2nnc(-c3ccccc3)o2)c1	11µM	?	8.2µM	0	?	9.5µM
COc1ccc(/C=C\c2nc(=O)c3ccccc3o2)cc1	-	?	?	0	?	3.79µM
CC(C)c1cc(C(=O)NC2CCCCC2)no1	11µM	?	?	0	?	17µM
C=CCn1c(SCC(=O)O)nnc1-c1ccc(C(C)(C)C)cc1	0	0	0	0	0	16.9µM
COc1ccc(C(=O)NCc2ccncc2)cc1OC	0	0	0	0	0	0
SMILES	SMN2 splice enh	Rab9 promoter act	ELG1 genotox	KinaseGlo FLuc	NPC1 promoter act	FLuc counter
CC(C)c1nn2c(=O)cc(COC(=O)c3cccs3)nc2s1	-	-	-	-	-	11µM
Cc1ccccc1/C=C/c1nc2ccccc2c(=O)[nH]1	-	1.41µM	10.3µM	-	?	2.13µM
O=C(c1ccco1)N(CCC(c1ccccc1)c1ccco1)Cc1ccco1 (stereo unspecified)	0	0	0	0	0	?
Cc1cc(C)nc(N2C(=O)CC(C(C)c3ccccc3)C2=O)n1 (stereo unspecified)	0	0	0	0	0	0
O=C(NC1CCCc2ccccc21)c1ccccn1 (stereo unspecified)	-	0	0	-	0	0
CC(=O)c1ccc(N2CCN(C(=O)c3ccc(OCc4c(C)noc4C)cc3)CC2)cc1	0	0	0	0	0	0
O=C(COC(=O)c1ccccc1[N+](=O)[O-])c1ccc(C2CCCCC2)cc1	0	0	0	11µM	0	0.13µM
Cc1ccc(CNc2nc(C)cs2)cc1	-	1.12µM	1.03µM	-	2µM	6.01µM
Cn1nnnc1SCc1nc2ccccc2s1	?	?	0	0	0	?
Cc1ccc(-c2nc3sc(CCNC(=O)c4ccc(Br)o4)c(C)n3n2)cc1	-	-	-	-	-	11µM
CC1CCCC(C)N1C(=O)COC(=O)c1ccc(F)c(S(=O)(=O)N2CCOCC2)c1 (stereo unspecified)	-	0	0	-	0	0
CCC(=O)Nc1ccc2oc(-c3cccc(C)c3)nc2c1	0.5µM	0.28µM	0.41µM	0	0.11µM	0.54µM
c1ccc(-c2nc3c4ccccc4ccn3c2CN2CCOCC2)cc1	-	0	?	-	0	4.78µM
Cc1nc(SCCC(=O)O)c2ccccc2n1	0	0	0	0	0	0
CC(=O)N(Cc1cccnc1)c1cccc(-c2nc3ccccc3s2)c1	-	0	0	0	0	0
COc1ccc(N(C(=O)c2ccco2)S(=O)(=O)c2cc(Cl)c(Cl)cc2Cl)cc1	0	0	0	0	0	0
COc1ccc(-c2ccc3c(N)c(C(=O)Nc4cccc(C)c4)sc3n2)cc1	1.8µM	-	-	-	-	0
Cc1csc(=S)n1-c1ccccc1	0	0	0	0	0	0
CCOC(=O)c1c(C)[nH]c(C)c1S(=O)(=O)NCC(=O)Nc1cccc(C(F)(F)F)c1	-	-	-	-	-	0
Cc1ccc(O)c(NC(=O)c2ccc3c(c2)C(=O)N(Cc2cccnc2)C3=O)c1	-	0	0	-	0	1.9µM
COc1ccc(/C=C/C(=O)NC(C)CCc2ccccc2)cc1OC (stereo unspecified)	0	0	0	0	0	0
CC(=O)Nc1cccc(OC(=O)COc2ccc(Br)cc2)c1	0	0	0	0	0	?
CC(=O)[C@H]1[C@H](CCc2ccccc2)NC(=O)N(Cc2ccccc2)[C@@H]1C	0[9.22 µM]	0	0	0[7.66 µM]	0	0
Cc1ccc(OCc2ccc([N+](=O)[O-])cc2)c([N+](=O)[O-])n1	-	0	0	-	0	0
Oc1oc(-c2ccco2)nc1C=Nc1ccccc1	-	0	0	0	0	0[2.3 µM]
SMILES	SMN2 splice enh	Rab9 promoter act	ELG1 genotox	KinaseGlo FLuc	NPC1 promoter act	FLuc counter
c1cc2c(cc1CN1CCN(C3CCCCCC3)CC1)OCO2	-	0	0	-	0	0
O=C(NCCc1ccccc1)/C(=N\O)c1ccccc1	?	4µM	?	0	3.2µM	15µM
CCCc1c(O)c2ccccc2n(-c2ccccc2)c1=O	0	0	0	0	0	0
C(=C\c1nc(N2CCCCCC2)c2ccccc2n1)/c1ccccc1	-	0	0	-	0	8.49µM
CCc1ccccc1NC(=O)c1ccoc1C	0	0	0	0	0	0
O=C(NC1CCCCCC1)c1cccs1	0	?	0	0	0	?
Cc1ccc(CNC(=O)COc2cc(O)c3c(c2)OC(C)(C)CC3=O)cc1	-	0	0	-	0	0
Cc1ccc(S(=O)(=O)N2CCOCC2)cc1NC(=O)COC(=O)CNC(=O)c1ccc(C(C)(C)C)cc1	?	0	0	0	0	0.953µM
Cc1ccc(CSc2ncc(Cl)c(C(=O)Nc3sc4c(c3C(N)=O)CCCC4)n2)cc1	0	-	-	-	-	0

From PubChem BioAssay
